# Source: PubChem
# RORgamma inh – inhibitors of mouse ROR gamma transcriptional activity; Drosophila S2 Gal4-RORgamma UAS-luciferase reporter, 20 h; Potency, µM (top dose mostly 53.6 µM), for inactives: at the top dose activity change, negative = inhibition, hits mostly inhibitors; actives 5.4% (n = 310,000); AID 2551; note: nearly all actives have a fitted effect of over 60% in size
#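 Read-out: Photinus luciferase luminescence; inhibitors lower reporter signal. Insect Schneider cells with Gal4-ROR gamma fusion under metallothionein promoter, UAS reporter; 700 uM final copper sulfate induction, 20 hr, ambient temperature.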
# B2AR arrestin – recruits beta-arrestin to the human beta2-adrenergic receptor; P07550; beta-arrestin recruitment to beta2AR, cell-based reporter; Potency, µM (top dose mostly 46.1 µM), inactives show at the top dose activation, actives largely listed as activators; actives 0.02% (n = 330,000); AID 492947;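 note: 0% = DMSO controls and full agonism = EC100 isoproterenol or metaproterenol; nearly all actives have a fitted effect of over 65% in size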
# Target sequence (P07550 whole entry, looked up): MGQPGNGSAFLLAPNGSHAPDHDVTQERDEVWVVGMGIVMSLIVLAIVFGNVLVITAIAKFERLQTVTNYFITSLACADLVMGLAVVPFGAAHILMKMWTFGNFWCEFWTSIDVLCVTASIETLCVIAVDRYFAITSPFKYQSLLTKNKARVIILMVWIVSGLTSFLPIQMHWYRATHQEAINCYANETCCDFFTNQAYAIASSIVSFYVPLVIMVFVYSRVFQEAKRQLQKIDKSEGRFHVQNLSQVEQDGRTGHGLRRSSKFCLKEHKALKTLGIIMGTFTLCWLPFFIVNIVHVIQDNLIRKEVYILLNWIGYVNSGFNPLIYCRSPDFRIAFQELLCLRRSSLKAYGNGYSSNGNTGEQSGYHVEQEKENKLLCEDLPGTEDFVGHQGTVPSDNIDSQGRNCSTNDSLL
# Gal4-VP16 FLuc – counter-screen for ROR gamma inhibitors: Gal4-VP16 reporter. AID 2546. Drosophila S2 Gal4-VP16 UAS-luciferase, luminescence, 20 h. Potency, µM (series often up to 53.6 µM), for the others: at the top dose activity, negative = inhibition, most hits filed as inhibitors. actives 3.5% (n = 310,000);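 note: Gal4-VP16 expression switched on by copper sulfate through the metallothionein promoter; nearly all actives have a fitted effect of over 50% in size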
# NPSR antagonist – neuropeptide S receptor (human) antagonism, cAMP; Q6W5P4; CHO-NPSR cells, cAMP TR-FRET, antagonist mode; Potency, µM (series often up to 38.3 µM), for the others: at the highest dose activity change, negative = inhibition, usual class: inhibitors; actives 1% (n = 220,000); note: nearly all actives have a fitted effect of over 50% in size
# An asterisk follows results filed as active; ? = inconclusive; · = not tested or not shown; ! = not confirmed by another sample; [ ] = another dose, or the depositor's remark. An excerpt weighted towards active compounds, which were near 5.7% of everything screened. Calls come from the whole dose curve; as a rule, active = well fitted curve in the direction sought with a large enough effect; inconclusive = small, poorly fitted or top-dose-only effect, or another doubt; inactive = no such curve, though single readings can be large; an effect the other way counts as inactive or inconclusive. Unless noted, % is set by controls: 0 for no effect and ±100 for the full control effect; potency is the fitted concentration of half-maximal effect.
SMILES,RORgamma inh,B2AR arrestin,Gal4-VP16 FLuc,NPSR antagonist
CCN1CCN(C(=S)NC(=O)/C=C/c2cccs2)CC1,3.2µM*,1%,?,-6%
COc1ccc(CNC(=O)Cc2nn(C)c(=O)c3ccccc23)cc1,?,0%,8.9µM*,11%[46.1 µM]
COc1ccccc1N1CCN(C2CCCN(C(=O)CCn3cncn3)C2)CC1 (stereo not drawn),-20%,0%,1%,·
CCCCN(CC)Cc1ccc(CNC(=O)Nc2ccc(F)cc2)o1,-5%,0%,-1%,-12%[46.1 µM]
CCOc1ccc(NC(=S)Nc2ccc(OCc3ccccc3)cc2)cc1,?,-1%,22µM*,21%
COc1cccc(N(CC(=O)N2CCN(C)CC2)S(=O)(=O)c2ccc(C)cc2)c1,-14%,0%,-5%,-6%[46.1 µM]
O=S(=O)(NC1CCCc2ccccc21)c1cnc[nH]1 (stereo not drawn),13µM*,0%,?,-16%[46.1 µM]
O=C(c1ccc(Cn2c(=S)[nH]c3ccccc3c2=O)cc1)N1CCN(c2ccccn2)CC1,11µM*,0%,?,-11%
Cc1cccc(Nc2nnc(SC/C(O)=C(\C#N)c3nc4ccccc4[nH]3)s2)c1,7.1µM*,0%,11µM*,-3%
C[C@@H]1O[C@H](O[C@@H]2[C@H](C)O[C@H](O[C@@H]3[C@H](C)O[C@H](O[C@H]4CC[C@]5(C)[C@@H](CC[C@@H]6[C@H]5C[C@@H](O)[C@]5(C)[C@@H](C7=CC(=O)OC7)CC[C@]65O)C4)C[C@@H]3O)C[C@@H]2O)C[C@H](O)[C@@H]1O,4µM*,·,7%[17 µM],·
c1ccc(Oc2nc(-c3ccccn3)nc3ccccc23)cc1,0.63µM*,?,3.2µM*,42%
CCOc1cc(-c2cc(-c3ccc(N)cc3)nc(N)c2C#N)ccc1O,-22%,0%,-4%,-9%[46.1 µM]
Cc1ccc(C(=O)O)cc1NC(=S)NC(=O)c1ccc(-c2ccccc2)cc1,-17%,0%,-11%,59%
CCOC(=O)c1nnc(-c2ccc(C)cc2)nc1Oc1ccccc1Cl,7%,0%,6.3µM*,-27%[46.1 µM]
C=CCOc1cccc(C2C(C(=O)c3ccc(C)o3)=C(O)C(=O)N2c2nccs2)c1 (stereo not drawn),-11%,0%,0%,5µM*
COc1cc2nc(N3CCN(C(=O)OCc4ccccc4)[C@H](C(=O)NC(C)(C)C)C3)nc(N)c2cc1OC,?,1%,8%,·
COC(=O)C1=COC(O[C@H]2OC(CO)[C@H](O)C(O)C2O)[C@H]2C1C(=O)C[C@@H]2C (stereo partly drawn),7%,·,2%,·
COc1ccc(CC(=O)Nc2ccc(-c3nc4cc(C)ccc4o3)c(O)c2)cc1OC,20%,0%,11%,23%[46.1 µM]
Cc1ccc(S(=O)(=O)NNC(=O)C(=O)NNc2ccccn2)cc1,8.9µM*,-1%,-7%,-23%[46.1 µM]
COCCCNC(=S)NNC(=O)c1ccccn1,14µM*,0%,0%,6%
CCCCCCCCC/C=C/CC1CC(=O)OC1=O (stereo not drawn),-25%,·,-4%,·
Cc1ccc2[nH]c3c(c2c1)CC/C(=C/c1ccccc1)C3=O,4µM*,0%,6.3µM*,-19%[46.1 µM]
C/C(Cl)=C\Cn1c(O)c(N=O)c2ccccc21,32%,-1%,?,21%
COc1ccc(Cl)cc1NC(=O)C/C(C)=N/NC(=O)c1ccccc1Cl,20%[1.91 µM],-1%,13µM*,·
CCn1c(-c2cc(-c3ccc(OC(C)C)cc3)nc3ccccc23)n[nH]c1=S,13µM*,0%,?,-11%[46.1 µM]
SMILES,RORgamma inh,B2AR arrestin,Gal4-VP16 FLuc,NPSR antagonist
Cc1ccc2nc(/N=C(\N)NC(=O)NC3CCCCC3)nc(C)c2c1,-67%,0%,7.1µM*,-55%
CCc1ccc(C(=O)Nc2cccc(-c3nn[nH]n3)c2)s1,-18%,0%,-27%,·
c1ccc(C(NCCNC(c2ccccc2)c2ccccc2)c2ccccc2)cc1,13µM*,1%,?,·
CN1CCN(c2nc(-c3ccc4c(c3)OCO4)nc3ccccc23)CC1,-20%,·,-4%,·
CC(C)CCCC(C)C1CCC2C3CC=C4CC(=O)CC[C@@]4(C)C3CC[C@@]12C (stereo partly drawn),-5%,·,-2%,·
C=CCOc1c(Br)cc(CNc2nccs2)cc1OC,13µM*,0%,18µM*,9%[46.1 µM]
COc1ccccc1C/C(N)=N/OC(=O)c1ccc2c(c1)OCO2,0.89µM*,0%,?,9%
COCCCNC(=S)Nc1ccc(OC(F)F)cc1C,11µM*,0%,-10%,18%
COc1cccc(-c2c(C(=O)N/N=C(\C)c3ccc(Cl)s3)nnn2-c2nonc2N)c1,-2%,0%,10µM*,·
Cc1cc(N2CCOCC2)n2nc(-c3cccc(F)c3)cc2n1,-26%,-1%,1%,-47%
O=C1/C(=C/c2ccc(N3CCCC3)cc2)NC(=S)N1C1CC1,7.1µM*,-1%,11µM*,?
COc1ccccc1CNc1nc(=S)[nH]c2cc(OC)c(OC)cc12,-64%,-1%,?,·
COc1ccc2nc(C)cc(N3CCN(S(=O)(=O)c4ccccc4F)CC3)c2c1,·,0%,·,·
Nc1ccccc1C(=O)/C=C/c1ccccc1,29%,·,20%,·
Cc1cccc(/C=N/NC(=O)c2cc(C)nc3ccccc23)n1,11µM*,-1%,?,·
Cc1ccc(NC(=O)CSc2n[nH]c(-c3ccccn3)n2)cc1,4.5µM*,0%,5.6µM*,·
O=C(NC1CCCCC1)N(Cc1nc2ccccc2c(=O)[nH]1)C1CCCCC1,0%,2%,-8%,-17%[46.1 µM]
O=C1C2C3C=CC(C4CC34)C2C(=O)N1/N=C/c1ccc([N+](=O)[O-])o1 (stereo not drawn),13µM*,4%,10µM*,-15%
COc1ccc(CNC(=O)CSc2nc(-c3ccccc3)cc(-c3cccs3)c2C#N)cc1,-21%,0%,-3%,10µM*
CCOC(=O)/C(=N\Nc1ccccc1)P(=O)(c1ccccc1)c1ccccc1,-8%,-1%,-12%,10µM*
CC1=NN(C(=O)c2ccccc2)C(O)(c2ccc(Br)cc2)C1 (stereo not drawn),7.9µM*,-1%,?,-8%
N=c1ccn2c(n1)O[C@H]1[C@@H](O)[C@@H](CO)O[C@H]12,·,·,·,-6%[46.1 µM]
CCCc1ccc(OC(=O)c2ccc(O)cc2Cl)cc1,0.89µM*,0%,4µM*,-44%
O=C(NNC(=S)NC(=O)c1ccccc1[N+](=O)[O-])c1ccccc1Cl,-38%,0%,23%,4%
CC(C)OC(=O)c1ccc(NC(=S)NC(=O)c2cncc(Br)c2)cc1,2.2µM*,0%,2.8µM*,·
SMILES,RORgamma inh,B2AR arrestin,Gal4-VP16 FLuc,NPSR antagonist
Cc1cc(C)n(-c2ccc(C(=O)N3CCN(c4ccccn4)CC3)cc2)n1,·,0%,·,·
O=S(=O)(Nc1cccc2ncccc12)c1cccs1,2.2µM*,-1%,1%[0.365 µM],?
Cc1ccc(C(=O)Nc2nnc(C)s2)cc1,10µM*,0%,-18%,18%
Cc1nc(N(C)Cc2ccccc2)c2nnn(Cc3ccccc3)c2n1,19%,0%,-3%,-26%[46.1 µM]
Cc1nc2cnc(N(C)C)nc2n(C)c1=O,18%,·,-9%,·
O=c1c(-c2ccc(F)cc2)nc2cnc(N3CCOCC3)nc2n1Cc1ccc(F)cc1,-15%,·,4%,·
CC(C)n1nc(C(=O)Nc2nc3ccccc3[nH]2)c2ccccc2c1=O,1.8µM*,-1%,?,-25%
CC[C@H](C)C(=O)O[C@H]1CCC=C2C=C[C@H](C)[C@H](CC[C@@H]3C[C@@H](O)CC(=O)O3)[C@H]21,?,0%,-27%,16µM*!
CN(C)S(=O)(=O)c1ccc(C(=O)NCC(C)(C)CN=C2NS(=O)(=O)c3ccccc32)cc1,6%,0%,-13%,·
